# How the values were obtained:
# Assay in all cases: PBM binding z-score (relative to random genomic background probes); higher = stronger binding; sequences stand for … in GC…GCGATTGACAGCGTAGAATGAAGG
# [1] = test system: FXR:RXRa (NR concentration 270 nM, RXRa partner concentration 90 nM)
# Summary of the method: (§1)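 The probes on custom Agilent 4×180K protein-binding microarrays were double-stranded, with 34-nt variable regions bearing direct-repeat seeds, single-nucleotide variants, half-site ablations and random human genomic background sequences. Incubation lasted 1 h with ligand-free nuclear receptor dimers in PBS pH 7.4, 2% milk, 0.02% Triton X-100, 1 mM DTT, 0.2 mg/mL BSA and 0.4 mg/ml salmon testes DNA. Antibodies against each partner (one per run) detected bound dimers, and fluorescence scans were regression-normalized. Binding z-scores take the random background probes as reference.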
# [2] = test system: LXRa:RXRa (NR concentration 270 nM, RXRa partner concentration 90 nM)
# Summary of the method: as §1
# [3] = test system: LXRa homodimer (NR concentration 270 nM)
# Summary of the method: as §1
# [4] = test system: LXRb:RXRa (NR concentration 270 nM, RXRa partner concentration 90 nM)
# Summary of the method: as §1
# [5] = test system: LXRb homodimer (NR concentration 270 nM)
# Summary of the method: as §1
# [6] = test system: PPARa:RXRa (NR concentration 270 nM, RXRa partner concentration 90 nM)
# Summary of the method: as §1
# [7] = test system: PPARg:RXRa (NR concentration 180 nM, RXRa partner concentration 90 nM)
# Summary of the method: as §1
# [8] = test system: PPARg:RXRa 270nM:90nM, anti-RXR (NR concentration 270 nM, RXRa partner concentration 90 nM)
# Summary of the method: as §1
# [9] = test system: PPARg:RXRa 30nM:10nM, anti-RXR (NR concentration 30 nM, RXRa partner concentration 10 nM)
# Summary of the method: as §1
# [10] = test system: PPARg:RXRa 90nM:30nM, anti-RXR (NR concentration 90 nM, RXRa partner concentration 30 nM)
# Summary of the method: as §1
# [11] = test system: PPARg:RXRa DBDmut IVT, anti-RXR (DBD mutation: RXRa K156A/R161A, NR concentration 270 nM, RXRa partner concentration 90 nM)
# Summary of the method: as §1
# [12] = test system: PPARg:RXRa IVT, anti-PPARg (NR concentration 270 nM, RXRa partner concentration 90 nM)
# Summary of the method: as §1
# [13] = test system: PPARg DBDmut:RXRa IVT, anti-PPARg (DBD mutation: PPARg1 K132A/R137A, NR concentration 270 nM, RXRa partner concentration 90 nM)
# Summary of the method: as §1
# [14] = test system: PPARg DBDmut IVT, anti-PPARg (DBD mutation: PPARg1 K132A/R137A, NR concentration 270 nM)
# Summary of the method: as §1
# [15] = test system: PPARg homodimer (NR concentration 180 nM)
# Summary of the method: as §1
# [16] = test system: PXR:RXRa (NR concentration 270 nM, RXRa partner concentration 90 nM)
# Summary of the method: as §1
# [17] = test system: PXR homodimer (NR concentration 270 nM)
# Summary of the method: as §1
# [18] = test system: RARa:RXR (NR concentration 270 nM, RXRa partner concentration 90 nM)
# Summary of the method: as §1
# [19] = test system: RARa homodimer (NR concentration 270 nM)
# Summary of the method: as §1
# [20] = test system: RARb:RXRa (NR concentration 270 nM, RXRa partner concentration 90 nM)
# Summary of the method: as §1
Sequence,PBM binding z-score [1],PBM binding z-score [2],PBM binding z-score [3],PBM binding z-score [4],PBM binding z-score [5],PBM binding z-score [6],PBM binding z-score [7],PBM binding z-score [8],PBM binding z-score [9],PBM binding z-score [10],PBM binding z-score [11],PBM binding z-score [12],PBM binding z-score [13],PBM binding z-score [14],PBM binding z-score [15],PBM binding z-score [16],PBM binding z-score [17],PBM binding z-score [18],PBM binding z-score [19],PBM binding z-score [20]
TAGCCTAGGTCATTCAGGGGCCAGTAGAGAAAGC,4.49,3.73,0.592,3.1,1.16,3.64,1.7,2.31,0.562,1.53,1.64,2.66,-0.415,-0.024,1.83,2.21,-0.162,3.33,0.0247,3.88
CCTTACGGGACAAGGTTATAGCACGGGTGGTACG,0.441,0.693,-0.25,0.134,-0.233,1.02,1.08,0.756,0.00492,0.323,-0.648,0.0765,-0.507,-0.996,0.819,0.699,0.148,1.01,0.441,0.996
ATCTCGAGGTAAAGATAGTTCAGTGAATGCAAAT,0.198,5.34,0.132,1.62,0.118,0.727,0.145,0.25,0.14,0.23,-0.0258,0.54,0.0992,0.266,0.0262,2.22,0.66,0.499,-0.0875,0.896
CAAACTAGGTCAAAGGTCAAAGTCGAGCCAACCA,8.73,7.31,6.02,7.38,3.55,7.8,14,11.4,12.3,13.1,8.73,9.33,2.23,2.15,5.09,7.21,2.02,8.8,3.18,5.96
ACTTACGGGTCCACGAGGTTATAGCACGCGTATA,0.87,0.822,0.478,1.39,0.189,1.6,1.01,0.696,0.165,0.469,0.0725,0.67,0.473,0.278,0.407,1.48,1.01,1.8,0.384,1.15
GCTATTAGTTGAAACGGCAACCGAATGATTCTCG,-0.263,-0.34,-0.23,-0.237,0.111,-0.33,0.341,-0.00574,0.0955,0.0763,0.254,-0.276,-0.0416,-0.0923,0.137,-0.267,0.122,-0.411,-0.177,-0.226
TCTTGTAGATCAAAGGGTAAGAAAGCCGAAGCCT,0.566,0.4,-0.283,0.288,-0.418,2.51,4.4,5.99,5.35,6.1,1.69,1.86,-0.0494,-0.151,-0.138,0.0425,-0.478,0.483,-0.0812,0.507
CCTACTGGGCCAAAGTCATTGATCAGTCAAAGCA,-0.681,-0.266,-0.412,-0.243,-1.2,0.687,1.42,2.53,0.485,1.74,4.29,3.6,-0.537,-0.517,-0.302,-0.584,-0.623,-0.335,-1.15,0.121
ATCGAAAGGTCGTGAGGTGCGTATACAGAAAGGC,5.17,3.73,-0.157,2.99,-0.0634,5.18,3.39,3.76,1.13,2.4,0.0193,1.75,0.734,0.404,1.37,2.98,0.197,3.01,0.318,3.85
TCTTGTAGATCAACAGGGGGTTAAGAAAGATCGA,1.48,2.69,0.266,3.75,8.09,2.75,0.692,2.99,3.73,3.26,2.83,3.29,5.31,7.46,1.07,2.5,0.467,2.42,0.939,1.71
TCGAGTAGGTTACCAATGGGGCAATCAGCTTTCT,-0.178,1.28,-0.627,0.776,-1.22,1.27,0.44,1.02,1,1.13,3.39,2.82,0.0614,0.102,-0.476,0.111,-0.71,0.261,-0.846,0.959
TCGAGTAGGATAGGGGCATTCAGAATGGCGTCGA,0.0392,-0.388,-0.671,0.283,-0.491,0.262,0.0969,0.573,0.884,0.812,0.794,-0.24,-0.499,-1.34,0.0464,-0.136,-0.0675,-0.134,-0.862,0.225
CTCGAAAGGTCGTGCTCAGGTGACTATACCAAAC,5.25,3.88,0.561,3.69,0.323,4.97,2.84,3.95,1.46,2.76,1.01,2.13,-0.324,0.674,1.85,3.67,0.399,4.75,0.319,4
ATATGGAGGTTATCGGGTCATTCAGTTTGCGCAT,4.63,4.39,2.28,3.8,1.41,4.84,5.29,5,2.08,3.73,4.66,4.91,1.95,1.8,2.89,4.61,8.4,4.75,1.62,3.26

# Reference: the supplement of paper PMC6555819
